The results in this text go back to PubChem BioAssay.

A number with no mark means an inactive call. For some of these results: Potency and affinity values are given separately. Active and inactive are the calls of the source. Unless noted, no rule for the calls is given here.

The nature of assay [1]: antimalarial activity against Dd2 strain (AID 2302;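 active = growth inhibition above 50% at the single 2 µM test dose, taken to imply half-maximal potency below 2 µM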;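 also: 0% = DMSO untreated growth and 100% = chloroquine plus artemisinin killed control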). To be noted: P. falciparum Dd2 in RBCs, LDH growth readout, 72 h; at 2 µM; hits give high values.
A short description of assay [2]: human hepatoma cell viability loss – ATP luminescence, cytotoxicity control for P. falciparum antimalarial project, primary screen (AID 2303;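 active = inhibition above 50%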;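 also: 0% = DMSO wells and 100% = digitonin-killed cells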). As to conditions: HepG2 viability, 24-48 h, at 10 µM, hits give high values.
The target in assay [3] is L-lactate dehydrogenase (Plasmodium falciparum (isolate CDC / Honduras)) (UniProt Q27743). Description: PfLDH activity inhibition – cell lysate, 3D7 strain, counter-screen for P. falciparum growth inhibition project (AID 2304).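 Also: 0% = vehicle and 100% = reference inhibitor.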 To be noted: P. falciparum 3D7 crude extract, LDH APAD/NBT absorbance; at 2 µM; hits give high values.
Sequence of L-lactate dehydrogenase (Plasmodium falciparum (isolate CDC / Honduras)) (Q27743 whole entry, looked up): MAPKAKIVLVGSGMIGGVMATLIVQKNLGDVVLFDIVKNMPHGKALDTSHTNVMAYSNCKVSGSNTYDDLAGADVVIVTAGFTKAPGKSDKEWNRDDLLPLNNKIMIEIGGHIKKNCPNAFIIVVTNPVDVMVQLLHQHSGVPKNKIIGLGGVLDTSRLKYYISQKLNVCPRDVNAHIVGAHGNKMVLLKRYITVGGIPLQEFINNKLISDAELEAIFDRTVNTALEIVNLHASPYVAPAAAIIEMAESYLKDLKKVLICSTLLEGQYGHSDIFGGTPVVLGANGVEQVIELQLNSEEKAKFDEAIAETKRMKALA
Assay [4] can be described thus: inhibition of 3D7 malaria parasite growth – strain 3D7 (AID 2306).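 Also: 0% = DMSO wells and 100% = chloroquine plus artemisinin control wells.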 To be noted: P. falciparum 3D7 erythrocytic growth, LDH absorbance, 72 h; at 2 µM; hits give high values.
Assay [5] has as its target Calcium-dependent protein kinase 1 (Plasmodium falciparum (isolate 3D7)) (UniProt P62344). Description: PfCDPK1 kinase inhibitors, biochemical, TCAMS library (AID 1159585; cut-off not given, nearly all actives have IC50 up to about 0.98 µM;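 also: inhibitors leave more ATP so luminescence rises with inhibition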). To be noted: recombinant PfCDPK1, Kinase-Glo ATP depletion luminescence. On the technique in general: Kinase-Glo reads ATP consumption through a luciferase reaction.
The target of assay [6] is Plasmodium falciparum protein kinase 6 (PK6, PF3D7_1337100) (UniProt Q8IDW1). Description: PfPK6 kinase inhibitors, biochemical, TCAMS library (AID 1159586). To be noted: recombinant PfPK6, Kinase-Glo ATP depletion luminescence.
Sequence of Plasmodium falciparum protein kinase 6 (PK6, PF3D7_1337100) (Q8IDW1 1-305): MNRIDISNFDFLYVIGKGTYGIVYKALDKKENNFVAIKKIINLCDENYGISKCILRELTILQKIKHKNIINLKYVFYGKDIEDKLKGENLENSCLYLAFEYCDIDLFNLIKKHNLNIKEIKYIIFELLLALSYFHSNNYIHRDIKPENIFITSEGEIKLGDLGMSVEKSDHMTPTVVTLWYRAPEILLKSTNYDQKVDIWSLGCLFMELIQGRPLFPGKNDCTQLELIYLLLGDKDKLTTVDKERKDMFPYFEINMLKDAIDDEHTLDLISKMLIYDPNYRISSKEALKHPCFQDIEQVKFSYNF
In assay [7] the target is Protein kinase 7 (PK7), Plasmodium falciparum 3D7 (PF3D7_0213400) (UniProt Q7YTF7). Description: inhibition of Plasmodium PK7 catalytic activity – biochemical, TCAMS antimalarial set, Kinase-Glo luminescence (AID 1159587). To be noted: recombinant PfPK7, Kinase-Glo ATP depletion luminescence.
Sequence of Protein kinase 7 (PK7), Plasmodium falciparum 3D7 (PF3D7_0213400) (Q7YTF7 1-343): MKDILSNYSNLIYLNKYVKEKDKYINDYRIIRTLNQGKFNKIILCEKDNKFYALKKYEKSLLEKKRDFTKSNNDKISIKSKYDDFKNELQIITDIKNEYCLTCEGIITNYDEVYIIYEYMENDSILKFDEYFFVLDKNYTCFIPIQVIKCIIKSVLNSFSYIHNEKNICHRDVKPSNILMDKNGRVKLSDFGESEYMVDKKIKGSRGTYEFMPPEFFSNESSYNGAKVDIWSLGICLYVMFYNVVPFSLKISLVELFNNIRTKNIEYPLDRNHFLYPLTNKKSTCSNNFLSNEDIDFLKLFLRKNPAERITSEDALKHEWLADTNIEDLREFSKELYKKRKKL
Assay [8] concerns the target Calcium-dependent protein kinase 4 (Plasmodium falciparum (isolate 3D7)) (UniProt Q8IBS5). Kind of assay: PfCDPK4 kinase inhibitors, biochemical, TCAMS library (AID 1159588; cut-off not given, nearly all actives have IC50 up to about 0.91 µM). To be noted: recombinant PfCDPK4, Kinase-Glo ATP depletion luminescence.

Sequence of Calcium-dependent protein kinase 4 (Plasmodium falciparum (isolate 3D7)) (Q8IBS5 whole entry, looked up): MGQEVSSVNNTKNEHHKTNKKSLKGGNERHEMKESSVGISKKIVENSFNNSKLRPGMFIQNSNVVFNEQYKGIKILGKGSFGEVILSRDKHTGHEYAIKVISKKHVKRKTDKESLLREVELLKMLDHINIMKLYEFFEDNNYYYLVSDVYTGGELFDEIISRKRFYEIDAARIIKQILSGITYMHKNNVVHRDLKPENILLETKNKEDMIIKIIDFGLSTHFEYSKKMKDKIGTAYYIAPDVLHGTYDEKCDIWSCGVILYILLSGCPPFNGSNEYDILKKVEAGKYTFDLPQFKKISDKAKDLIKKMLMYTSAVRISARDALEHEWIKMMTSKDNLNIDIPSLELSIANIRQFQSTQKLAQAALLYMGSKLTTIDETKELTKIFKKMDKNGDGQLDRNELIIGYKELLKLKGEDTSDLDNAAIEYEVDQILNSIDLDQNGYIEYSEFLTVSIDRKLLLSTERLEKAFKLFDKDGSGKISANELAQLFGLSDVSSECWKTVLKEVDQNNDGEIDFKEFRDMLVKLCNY
Sequence of Calcium-dependent protein kinase 1 (Plasmodium falciparum (isolate 3D7)) (P62344 whole entry, looked up): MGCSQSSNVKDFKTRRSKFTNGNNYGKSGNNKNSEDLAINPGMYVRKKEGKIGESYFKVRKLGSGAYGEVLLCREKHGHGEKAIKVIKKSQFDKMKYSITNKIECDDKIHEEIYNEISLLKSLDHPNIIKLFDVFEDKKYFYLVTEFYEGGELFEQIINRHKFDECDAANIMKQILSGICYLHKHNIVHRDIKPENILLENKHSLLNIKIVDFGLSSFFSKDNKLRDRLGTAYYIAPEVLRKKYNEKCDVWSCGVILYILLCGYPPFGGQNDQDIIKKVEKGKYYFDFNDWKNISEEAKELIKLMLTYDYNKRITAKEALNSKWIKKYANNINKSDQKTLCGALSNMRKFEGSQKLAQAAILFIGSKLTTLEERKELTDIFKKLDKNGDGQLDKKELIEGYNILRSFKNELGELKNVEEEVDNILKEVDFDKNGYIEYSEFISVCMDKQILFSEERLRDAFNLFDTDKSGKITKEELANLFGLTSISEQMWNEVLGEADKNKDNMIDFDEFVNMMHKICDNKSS

By inhibition is commonly meant the relative decrease from the control value, in per cent. Regarding `c1ccc2c(NCCc3cnc[nH]3)c3ccccc3nc2c1`, the growth inhibition in assay [1] was -1%; in assay [4], 91% (active). The inhibition in assay [2] was 20%; in assay [3], 6%. Besides, the outcome in assay [5], in assay [6], in assay [7] and in assay [8] was inactive.

On to `Cc1cc(Cl)ccc1NC(=O)NCCCCCN1CCC(c2c[nH]c3ccccc23)CC1`, for which the growth inhibition in assay [1] is 8%; in assay [4] it was 91% (active). For the same compound, the inhibition is 59% (active) in assay [2] and 0% in assay [3]. For the same compound, the result in assay [5], in assay [6], in assay [7] and in assay [8] was inactive.

As to `CC1CCC2(CC1)N=C(N)N=C(N)N2OCc1ccc(Br)c2ccccc12` (stereo not given), the growth inhibition in assay [1] is 40%; in assay [4], 96% (active). Further, the values for the inhibition in assay [2] and in assay [3] were 46% and -4%, respectively. Further, the result in assay [5], in assay [6], in assay [7] and in assay [8] was inactive.

Consider `COc1ccc(CNc2ccnc(-n3cnc4cc(C)c(C)cc43)n2)cc1Cl`, for which the growth inhibition in assay [1] and in assay [4] was 100% (active) in each case. The inhibition in assay [2] is 6%; in assay [3] it was -8%. Further, the result in assay [5], in assay [6], in assay [7] and in assay [8] was inactive.

Turning to `NCCNc1ccnc2cc(Cl)ccc12`, the growth inhibition in assay [1] is 54% (active); in assay [4] it was 101% (active). Besides, the inhibition in assay [2] is 9%; in assay [3], 4%. Further, the result in assay [5], in assay [6], in assay [7] and in assay [8] was inactive.

For the compound `CC1(C)[C@H]2CC[C@@H](CNc3nc(NCCc4cnc[nH]4)nc(Nc4ccc(Oc5ccccc5)cc4)n3)[C@@H]1C2`, the growth inhibition in assay [1] was 86% (active); in assay [4], 99% (active). The inhibition in assay [2] is 2%; in assay [3], 3%. In addition, the outcome in assay [5], in assay [6], in assay [7] and in assay [8] was inactive.

Consider `CN1CCN(CC(=O)Nc2cccc(-c3ccc(-c4nc5ccc(F)cc5[nH]4)cc3)c2)CC1`, for which the growth inhibition in assay [1] is 98% (active); in assay [4], 101% (active). For the same compound, the inhibition was 20% in assay [2] and 6% in assay [3]. Moreover, the outcome in assay [5], in assay [6], in assay [7] and in assay [8] was inactive.

`CCc1cccc(-n2c(=O)c3cccnc3n2CC(=O)NCc2ccccc2Cl)c1`: the growth inhibition in assay [1] was 19%; in assay [4] it was 98% (active). For the same compound, the inhibition in assay [2] is 25%; in assay [3] it was -8%. Moreover, the result in assay [5], in assay [6], in assay [7] and in assay [8] was inactive.

For `CCc1ccc(-n2c(=O)c3cccnc3n2CC(=O)NC2CCCC2)cc1`, the growth inhibition in assay [1] is 27%; in assay [4], 98% (active). Besides, the figures for the inhibition in assay [2] and in assay [3] were -1% and -7%, respectively. Besides, the outcome in assay [5], in assay [6], in assay [7] and in assay [8] was inactive.

Turning to `O=C(/C=C/c1ccc(Cl)c(Cl)c1)NCCCCCN1CCC(NC(=O)Nc2cc(F)ccc2F)CC1`, the figures for the growth inhibition in assay [1] and in assay [4] were 22% and 98% (active), respectively. Moreover, the inhibition is 78% (active) in assay [2] and 3% in assay [3]. In addition, the result in assay [5], in assay [6], in assay [7] and in assay [8] was inactive.

Regarding `O=[N+]([O-])c1cccc(S(=O)(=O)N2CCN(CC(O)COc3ccc(-c4ccccc4)cc3)CC2)c1` (stereo not given), the growth inhibition was 32% in assay [1] and 94% (active) in assay [4]. Also, the inhibition in assay [2] was 11%; in assay [3] it was 0%. Besides, the result in assay [5], in assay [6], in assay [7] and in assay [8] was inactive.

For `CN1CCC(N2CCC(Oc3cccc(C(=O)NCCCC4CCCC4)c3)CC2)CC1`, the results for the growth inhibition in assay [1] and in assay [4] were 48% and 101% (active), respectively. Also, the values for the inhibition in assay [2] and in assay [3] were 41% and -3%, respectively. Moreover, the outcome in assay [5], in assay [6], in assay [7] and in assay [8] was inactive.

On to `CC(C)N1CCC(N(Cc2ccc(-c3ccc(C(F)(F)F)cc3)cc2)C(=O)Cn2c(CCc3cccc(F)c3F)nc(=O)c3cccnc32)CC1`, for which the growth inhibition is 80% (active) in assay [1] and 100% (active) in assay [4]. In addition, the inhibition in assay [2] is 100% (active); in assay [3], 6%. Also, the outcome in assay [5], in assay [6], in assay [7] and in assay [8] was inactive.

Consider `NC(=O)C1CCN(Cc2ccc(-c3ccc(-c4nc5ccc(C(F)(F)F)cc5[nH]4)cc3)cc2)CC1`, for which the values for the growth inhibition in assay [1] and in assay [4] were 90% (active) and 100% (active), respectively. In addition, the inhibition in assay [2] was 25%; in assay [3], -1%. For the same compound, the outcome in assay [5], in assay [6], in assay [7] and in assay [8] was inactive.

For the compound `COc1cc(C=NNc2cc(C)nc3c(OC)cccc23)cc(OC)c1OC`, the figures for the growth inhibition in assay [1] and in assay [4] were 49% and 94% (active), respectively. Moreover, the inhibition in assay [2] was 2%; in assay [3] it was 0%. For the same compound, the outcome in assay [5], in assay [6], in assay [7] and in assay [8] was inactive.

For the compound `Cn1ccc(-c2cccc(Nc3ccnc4cc(-c5nccs5)ccc34)c2)n1`, the growth inhibition in assay [1] was 94% (active); in assay [4], 101% (active). Further, the inhibition in assay [2] is 39%; in assay [3], -1%. In addition, the outcome in assay [5], in assay [6], in assay [7] and in assay [8] was inactive.

As to `Cc1ncccc1-c1cccc2c(NC(=O)Nc3ccc4nccc(N5CCN(C)CC5)c4c3)cccc12`, the results for the growth inhibition in assay [1] and in assay [4] were 96% (active) and 101% (active), respectively. The inhibition in assay [2] is 19%; in assay [3], -6%. Besides, the outcome in assay [5], in assay [6], in assay [7] and in assay [8] was inactive.

With `Cc1cccc(CNc2ncc(C)c(NCCC(=O)Nc3ccccc3)n2)c1`, the results for the growth inhibition in assay [1] and in assay [4] were 10% and 81% (active), respectively. Also, the inhibition is 18% in assay [2] and 5% in assay [3]. The result in assay [5], in assay [6], in assay [7] and in assay [8] was inactive.

For `Cc1nc(-c2nc(NCCc3c(C)noc3C)ncc2-c2ccsc2)sc1C`, the figures for the growth inhibition in assay [1] and in assay [4] were 85% (active) and 87% (active), respectively. Also, the results for the inhibition in assay [2] and in assay [3] were 12% and -2%, respectively. Further, the result in assay [5], in assay [6], in assay [7] and in assay [8] was inactive.

Regarding `COc1ccc(CN2CCCN(Cc3cccc(NC(=O)c4ccc(-c5ccccc5)cc4)c3)CC2)cc1`, the growth inhibition is 24% in assay [1] and 94% (active) in assay [4]. Further, the inhibition was 37% in assay [2] and 1% in assay [3]. The result in assay [5], in assay [6], in assay [7] and in assay [8] was inactive.
